Bioassay records as filed in PubChem BioAssay.
JMJD2E inh – inhibitors of human JMJD2E histone demethylase; B2RXH2; JMJD2E catalytic domain, FDH-coupled NADH fluorescence (FDH is formaldehyde dehydrogenase); Potency, µM (highest dose often 57.1 µM), hits mostly inhibitors; 230,000 tested, 1.6% active; AID 2147; active = well fitted inhibition curve with a large enough effect, not every such curve was filed as active; inconclusive = small, poorly fitted or top-dose-only effect, or another doubt; inactive = no such curve, though single readings can be large or run the other way; note: nearly all actives have a fitted effect of over 50% in size
Target sequence (B2RXH2 1-337 limits assumed): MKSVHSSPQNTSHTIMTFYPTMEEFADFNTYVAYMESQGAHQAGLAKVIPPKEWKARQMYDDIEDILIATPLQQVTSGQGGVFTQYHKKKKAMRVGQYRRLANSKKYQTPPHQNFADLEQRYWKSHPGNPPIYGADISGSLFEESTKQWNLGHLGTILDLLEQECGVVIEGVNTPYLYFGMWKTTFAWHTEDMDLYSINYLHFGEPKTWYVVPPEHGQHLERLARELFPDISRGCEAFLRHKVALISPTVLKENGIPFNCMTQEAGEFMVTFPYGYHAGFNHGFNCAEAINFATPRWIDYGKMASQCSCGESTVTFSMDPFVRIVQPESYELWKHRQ
Tau ThT inhib – blocks human tau fibril formation measured by thioflavin T; Potency, µM (highest dose often 57.4 µM), most hits filed as inhibitors; recombinant tau K18 P301L, heparin-induced fibrillization, ThT fluorescence; AID 1460; P10636; 270,000 tested, 2.1% active; note: nearly all actives have a fitted effect of over 55% in size
Target sequence (P10636 561-689 P618L limits assumed): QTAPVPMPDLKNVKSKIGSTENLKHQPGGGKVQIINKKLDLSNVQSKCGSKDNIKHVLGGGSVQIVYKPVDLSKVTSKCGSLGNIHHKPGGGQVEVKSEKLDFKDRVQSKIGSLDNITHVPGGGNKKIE
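Tau K18 P301L fragment (15 uM unlabeled plus 0.24 uM Alexa 594-labeled) in 100 mM sodium acetate pH 7 with compound, fibrillization induced by 20 uM heparin for 6 hr at 37 C. Thioflavin T (30 uM) added, fluorescence read after 1 hr (ex 450, em 510 nm).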
Tau FP inhib – blocks human tau fibril formation measured by polarization; K18 P301L tau heparin fibrillization, Alexa594 FP, 6 h; Potency, µM (series often up to 57.7 µM), most hits filed as inhibitors; 280,000 tested, 0.39% active; P10636; note: nearly all actives have a fitted effect of over 55% in size
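Heparin (20 uM) drove fibril formation of recombinant tau K18 P301L, 15 uM unlabeled with 0.24 uM Alexa 594 label, for 6 hr at 37 C in 100 mM sodium acetate pH 7. Fluorescence polarization (555/632 nm) read 1 hr after 30 uM ThT.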
FBPA coupling cs – counter-screen for Giardia aldolase inhibitors: coupling enzyme system; coupling enzyme system counterscreen, AmpLite Red fluorescence; activity change, negative = inhibition, % at 58.2 µM, hits read low; 290,000 tested, 0.67% active; in the data active = activity change below about -30%
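Final compound at 57.5 uM, incubated 10 min at RT with coupling enzyme reagent (glyceraldehyde-3-phosphate), then 20 min with substrate and AmpLite Red detection. Fluorescence read at 525/598 nm; tests interference with the coupling assay, not aldolase inhibition.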
Sfp inh – inhibitors of Bacillus subtilis Sfp phosphopantetheinyl transferase; Q9F4F7; Biochemical Sfp PPTase activity, qHTS; Potency, µM, usual class: inhibitors; 310,000 tested, 3.5% active; AID 1490;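 note: the enzyme is Sfp with the accession as filed and its product quenches rhodamine fluorescence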
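Step 1, compound plus 15 nM Sfp-PPTase, 15 min, room temperature. Step 2, add rhodamine-CoA (5 uM) and BHQ-2-YbbR (12.5 uM). Step 3, read 525/598 nm fluorescence at 0 and 30 min.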
Tau fluor counter – counter-screen for tau fibril formation inhibitors. tau K18 P301L (four-repeat tau fragment) Alexa594 fluorescence, heparin fibrillization. 280,000 tested, 0.93% active. Potency, µM (titrated, usually from 57.7 µM); note: nearly all actives have a fitted effect of over 55% in size
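Human K18 P301L tau (15 uM unlabeled plus 0.24 uM Alexa 594-labeled, final) in 100 mM sodium acetate pH 7 was mixed with compound and 20 uM heparin and incubated 6 hr at 37 C.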
Of the large screens only hits and unclear results are named; the others gave an inactive call; [ ] = remark or other dose. In the library only some 5.3% were active in any assay of this set; here they are far more common. Unless noted, calls come from the whole dose curve; as a rule, active = well fitted curve in the direction sought with a large enough effect; inconclusive = small, poorly fitted or top-dose-only effect, or another doubt; inactive = no such curve, though single readings can be large; an effect the other way counts as inactive or inconclusive.

Oc1c(C(c2ccccn2)N2CCC(Cc3ccccc3)CC2)cc(Cl)c2cccnc12 (stereo unspecified)	JMJD2E inh inconclusive, Tau ThT inhib inconclusive, Sfp inh inconclusive
COc1cc(/C=N/Nc2nnc3c(n2)[nH]c2ccccc23)ccc1O	Tau ThT inhib 0.71µM, Sfp inh 56µM
O=C(/C=C/c1ccco1)NCC1(c2ccccc2)CCCC1	none
COc1cc(C(C2=C(O)CC(C)(C)CC2=O)C2C(=O)CC(C)(C)CC2=O)cc(OC)c1OC (stereo unspecified)	Tau ThT inhib inconclusive, Tau FP inhib inconclusive, Sfp inh 50.1µM
O=C(COCC(=O)Nc1cccc(C(F)(F)F)c1)Nc1cccc(C(F)(F)F)c1	Tau FP inhib 11.2µM, Tau fluor counter inconclusive
COc1ccc2nc(-c3ccc(N(C)C)cc3)sc2c1	none (no result: JMJD2E inh, Tau ThT inhib, Tau FP inhib, Tau fluor counter)
COc1cc(NC(=O)CSc2ncnc3sc4c(c23)CCC(C)C4)c(C(=O)O)cc1OC (stereo unspecified)	Sfp inh 45µM (no result: JMJD2E inh, Tau ThT inhib, Tau FP inhib, Tau fluor counter)
CC(C)(C)C1CCc2onc(C(=O)Nc3sc4c(c3C#N)CCCC4)c2C1 (stereo unspecified)	Tau ThT inhib 32µM, Tau FP inhib inconclusive (no result: JMJD2E inh, FBPA coupling cs, Sfp inh)
Cc1ccc(OCC(=O)c2cc(C)c(C)cc2C)c([N+](=O)[O-])n1	Tau ThT inhib 16µM, Tau FP inhib inconclusive, Tau fluor counter inconclusive
CC(=O)c1cc2cc(O)ccc2o1	JMJD2E inh inconclusive
COc1cccc(CN2CCN(Cc3cccc(Oc4ccccc4)c3)CC2)c1OC	Sfp inh 79µM (no result: JMJD2E inh, Tau ThT inhib, Tau FP inhib, Tau fluor counter)
O=C(Nc1cccc(Cl)c1)C1CCCN(c2nn3cc(-c4ccc(F)cc4)nc3s2)C1 (stereo unspecified)	Tau FP inhib inconclusive, Tau fluor counter inconclusive (no result: JMJD2E inh, FBPA coupling cs, Sfp inh)
CCN(CC)CCNC(=O)c1ccc2c(=O)n3nc(Nc4ccccc4)sc3nc2c1	Tau ThT inhib inconclusive (no result: JMJD2E inh, FBPA coupling cs, Sfp inh)
Cc1cc(C)c2oc(-c3cccc(NC(=O)COc4ccc([N+](=O)[O-])cc4)c3)nc2c1	Tau ThT inhib inconclusive, Tau FP inhib inconclusive (no result: JMJD2E inh, FBPA coupling cs, Sfp inh)
O=C(O)c1ccc2cc(-c3ccc(O)c(C45CC6CC(CC(C6)C4)C5)c3)ccc2c1	JMJD2E inh inconclusive, Tau ThT inhib 28µM, Tau FP inhib inconclusive, Tau fluor counter inconclusive
COc1ccc(-n2c(=O)cnc3cnc(N4CCN(C)CC4)nc32)cc1	none (no result: JMJD2E inh, Tau ThT inhib, Tau FP inhib, Tau fluor counter)
Cc1ccc(C(=O)NC(=S)NNC(=O)c2ccccc2[N+](=O)[O-])cc1	JMJD2E inh inconclusive, Sfp inh 45µM
Cc1ccc(C)c(N2CCN(S(=O)(=O)c3ccc(-c4cc(C(F)(F)F)on4)s3)CC2)c1	none (no result: JMJD2E inh, FBPA coupling cs, Sfp inh)
CN(C)c1ccc(N=Nc2ccccc2C(=O)OCC(=O)N(C)c2ccccc2)cc1	Tau ThT inhib 1.58µM, Tau FP inhib inconclusive, Sfp inh inconclusive
COc1ccc2[nH]c(C)c(CCNc3ccc(C(F)(F)F)cc3[N+](=O)[O-])c2c1	Tau ThT inhib inconclusive, Tau FP inhib inconclusive, Tau fluor counter 11.2µM[quencher]
O=C(Cc1ccccc1)NN1C(=O)c2ccccc2C1=O	none
O=C(Nc1cnn(Cc2ccc(Cl)cc2Cl)c1)c1noc2c1CCc1ccccc1-2	Tau ThT inhib inconclusive (no result: JMJD2E inh, FBPA coupling cs, Sfp inh)
CC(C)CN1CC[C@@]2(CCCN(C(=O)c3cc(C(F)(F)F)cc(C(F)(F)F)c3)C2)C1	none (no result: JMJD2E inh, Tau ThT inhib, Tau FP inhib, Tau fluor counter)
COc1ccc(NC(=S)NNC(=S)Nc2cccc(C(F)(F)F)c2)cc1	Tau ThT inhib inconclusive, Sfp inh 20µM, Tau fluor counter 14.1µM[quencher]
NNC(=S)Nc1ccc(S(=O)(=O)N2CCCCC2)cc1	JMJD2E inh inconclusive, Tau fluor counter 16µM[quencher]
Cc1c(CBr)[n+](=O)c2c(n1[O-])C(Br)CCC2Br (stereo unspecified)	JMJD2E inh 28.2µM, Tau ThT inhib 25.1µM, Tau FP inhib inconclusive, Sfp inh 11.2µM
CCC(CC)C(=O)Nc1cccc(-c2nc3ccccc3s2)c1	Tau FP inhib inconclusive, Tau fluor counter inconclusive (no result: JMJD2E inh, FBPA coupling cs, Sfp inh)
CCS(=O)(=O)Nc1cccc(C2=NN(S(=O)(=O)c3ccc(C)cc3)C(c3ccco3)C2)c1 (stereo unspecified)	Sfp inh 50µM, Tau fluor counter inconclusive
CC1CCC2(CC1)NC(=S)N(c1ccccc1)N2 (stereo unspecified)	JMJD2E inh inconclusive, Tau ThT inhib inconclusive, Sfp inh 56µM
Fc1ccc(Nc2nc(-c3ccoc3)nc3ccccc23)cc1	none (no result: JMJD2E inh, Tau ThT inhib, Tau FP inhib, Tau fluor counter)
CCN(CC)c1ccc(NC(=O)c2cnn3c(C(F)F)cc(-c4ccccc4)nc23)cc1	Tau ThT inhib inconclusive, Tau fluor counter inconclusive (no result: JMJD2E inh, FBPA coupling cs, Sfp inh)
